Measurements reported in publication PMC13423814.

How the values were obtained:
[1] = target: Peroxiredoxin-1 (UniProt Q06830)
[2] = target: DNA replication licensing factor MCM2 (UniProt P49736)
[3] = target: Histone H4 (UniProt P62805)
[4] = target: Serine/arginine-rich splicing factor 1 (UniProt Q07955)
Serine/arginine-rich splicing factor 1, sequence (Q07955 whole entry): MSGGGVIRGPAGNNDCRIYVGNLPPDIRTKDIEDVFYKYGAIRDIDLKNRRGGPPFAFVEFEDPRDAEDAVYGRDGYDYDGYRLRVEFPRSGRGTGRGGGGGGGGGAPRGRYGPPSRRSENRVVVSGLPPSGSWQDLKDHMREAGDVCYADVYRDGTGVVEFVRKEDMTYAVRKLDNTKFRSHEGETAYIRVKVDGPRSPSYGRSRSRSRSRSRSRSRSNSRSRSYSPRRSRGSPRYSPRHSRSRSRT

DNA replication licensing factor MCM2, sequence (P49736 whole entry): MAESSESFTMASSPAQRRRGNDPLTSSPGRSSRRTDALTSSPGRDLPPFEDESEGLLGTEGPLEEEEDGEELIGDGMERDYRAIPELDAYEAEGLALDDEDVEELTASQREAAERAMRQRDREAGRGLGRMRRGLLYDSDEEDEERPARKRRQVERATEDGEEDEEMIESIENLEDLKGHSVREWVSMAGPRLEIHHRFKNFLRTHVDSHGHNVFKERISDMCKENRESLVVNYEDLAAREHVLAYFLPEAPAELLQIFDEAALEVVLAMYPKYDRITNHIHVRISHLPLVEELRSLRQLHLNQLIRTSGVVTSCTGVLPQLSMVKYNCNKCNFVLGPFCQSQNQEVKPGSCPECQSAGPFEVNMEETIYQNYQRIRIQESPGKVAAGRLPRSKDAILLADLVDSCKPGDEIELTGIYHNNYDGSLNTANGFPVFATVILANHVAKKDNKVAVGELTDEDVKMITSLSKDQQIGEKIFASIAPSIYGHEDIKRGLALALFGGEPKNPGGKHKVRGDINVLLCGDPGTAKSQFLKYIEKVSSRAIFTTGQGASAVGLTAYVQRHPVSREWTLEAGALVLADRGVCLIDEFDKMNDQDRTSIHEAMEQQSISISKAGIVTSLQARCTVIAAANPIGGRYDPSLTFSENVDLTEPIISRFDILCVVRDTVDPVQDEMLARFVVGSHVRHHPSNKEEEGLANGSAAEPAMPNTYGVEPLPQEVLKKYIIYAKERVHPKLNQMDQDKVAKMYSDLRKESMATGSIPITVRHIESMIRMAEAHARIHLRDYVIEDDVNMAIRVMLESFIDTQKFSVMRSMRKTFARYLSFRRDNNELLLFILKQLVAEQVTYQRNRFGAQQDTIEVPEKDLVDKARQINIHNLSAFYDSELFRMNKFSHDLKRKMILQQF
Peroxiredoxin-1, sequence (Q06830 whole entry): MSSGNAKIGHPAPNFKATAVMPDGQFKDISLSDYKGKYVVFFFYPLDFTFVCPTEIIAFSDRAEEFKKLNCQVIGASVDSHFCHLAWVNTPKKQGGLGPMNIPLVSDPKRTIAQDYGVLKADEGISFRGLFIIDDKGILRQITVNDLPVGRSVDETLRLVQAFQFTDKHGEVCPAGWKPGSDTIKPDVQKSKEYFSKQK

Putative keratin-87 protein, A6NCN2
listed as a hit [1]: yes

DNA replication licensing factor MCM3, P25205
listed as a hit [2]: yes

Prelamin-A/C, P02545
listed as a hit [3]: yes

RNA-binding motif protein, X chromosome, P38159
listed as a hit [4]: yes
